Results as given in PubChem BioAssay.
Active and inactive are the calls of the source.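 How the source made its calls: active means mean duplicate potentiation above the buffer control mean plus 5 SD of buffer wells; inactive means the rest.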

The compounds below were run against Potassium voltage-gated channel subfamily KQT member 2 (Rattus norvegicus) (UniProt O88943) (assay: KCNQ2 thallium flux enhancement – KCNQ2-CHO-K1 cells, selectivity assay for KCNQ1 potentiator project (AID 493009;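 further: assay conditions were tuned for KCNQ1 rather than KCNQ2 modulators; signal is max minus min fluorescence divided by baseline after thallium stimulus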)). Conditions: FluxOR thallium flux fluorescence, at 10 µM; hits give high values, scaled: buffer 0, activator control 100.
Potassium voltage-gated channel subfamily KQT member 2 (Rattus norvegicus), sequence (O88943 whole entry, looked up): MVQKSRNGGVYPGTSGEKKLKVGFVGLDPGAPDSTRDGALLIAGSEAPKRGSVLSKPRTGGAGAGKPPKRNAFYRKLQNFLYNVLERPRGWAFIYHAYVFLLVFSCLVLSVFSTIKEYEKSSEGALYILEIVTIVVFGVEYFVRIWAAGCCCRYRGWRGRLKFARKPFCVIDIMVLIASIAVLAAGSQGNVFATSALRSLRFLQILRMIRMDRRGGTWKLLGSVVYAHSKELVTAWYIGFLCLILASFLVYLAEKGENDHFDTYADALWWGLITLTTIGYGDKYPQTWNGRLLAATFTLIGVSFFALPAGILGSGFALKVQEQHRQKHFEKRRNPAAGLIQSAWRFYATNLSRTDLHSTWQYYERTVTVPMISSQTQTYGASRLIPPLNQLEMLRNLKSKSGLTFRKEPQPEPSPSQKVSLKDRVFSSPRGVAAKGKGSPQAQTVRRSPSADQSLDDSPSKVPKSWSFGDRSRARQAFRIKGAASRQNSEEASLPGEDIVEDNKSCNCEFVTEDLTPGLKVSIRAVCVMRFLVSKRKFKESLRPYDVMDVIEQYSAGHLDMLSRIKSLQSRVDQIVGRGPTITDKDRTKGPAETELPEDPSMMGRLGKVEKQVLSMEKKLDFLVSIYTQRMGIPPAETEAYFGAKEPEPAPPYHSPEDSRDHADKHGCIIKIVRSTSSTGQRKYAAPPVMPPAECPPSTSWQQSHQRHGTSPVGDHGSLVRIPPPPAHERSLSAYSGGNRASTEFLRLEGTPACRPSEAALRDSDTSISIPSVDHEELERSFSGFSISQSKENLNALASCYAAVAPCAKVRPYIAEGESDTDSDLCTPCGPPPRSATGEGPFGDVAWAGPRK
With `CC1(N2CCCCC2)CC2(O)C(=[N+]1[O-])CCC/C2=N\O` (stereo not given) the outcome was “inactive”.
With `Cc1ccccc1C([O-])=Nc1ccc[n+](-c2nc3ccccc3nc2NS(=O)(=O)c2ccccc2)c1` the outcome was “inactive”.
With `Cc1ccc(-c2csc(=S)[nH]2)cc1` the potentiation was 643% (active).
For `COc1ccc(S(=O)(=O)NCCCN2CCOCC2)cc1F`, the outcome was “inactive”.
For `CCOc1ccccc1NC(=O)CCC(=O)Nc1ccccc1OCC`, the outcome was “inactive”.
In the case of `CCOc1ccccc1NC(=O)C(=O)CC(=O)c1cccc(OC)c1`, the potentiation is reported as 280% (active).
In the case of `OC(CNC1CCCCC1)COCCOc1ccc(Br)cc1` (stereo not given), the outcome is reported as “inactive”.
`Fc1ccc(-c2csc(=S)[nH]2)cc1` was tested, and the potentiation was 398% (active).
For `Nc1nc(N)c(N=Nc2ccc(C(=O)O)cc2)c(N)n1`, the outcome was “inactive”.
In the case of `CC1CCN(C(=S)NC(=O)c2ccccc2)CC1`, the potentiation is reported as 150% (active).
`C#CC1(NC(=O)NCCCC)CCCCC1` was tested, and the outcome was “inactive”.
With `CC(C)N(C(=O)CSc1ncnc2sc(-c3ccccc3)cc12)C(C)C` the outcome was “inactive”.
For `Cc1cc(Cl)ccc1OCc1n[nH]c(=S)n1C1CCCCC1`, the potentiation was 212% (active).
`Cn1c(=S)[nH]c2scc(-c3cccs3)c2c1=O` was tested, and the potentiation was 500% (active).
In the case of `COc1ccc(C(=O)NC(=S)N(Cc2ccccc2)Cc2ccccc2)cc1`, the potentiation is reported as 436% (active).
For `CCCCN1CNC(=S)N(c2ccccc2OCC)C1`, the outcome was “inactive”.
In the case of `O=C1c2cccc3cccc(c23)C(=O)C1(O)O`, the outcome is reported as “inactive”.
`COc1cc2c3nnc(-c4ccccc4)c-3cn(Cc3ccc(F)cc3)c2cc1OC` was tested, and the outcome was “inactive”.
In the case of `Nc1ccccc1OCCOCCOc1ccccc1N`, the outcome is reported as “inactive”.
`Oc1ccc(CN2CCCCC2)c2cccnc12` was tested, and the potentiation was 144% (active).
For `Oc1c(Br)cc(Br)cc1C=NCc1ccccc1`, the outcome was “inactive”.
For `COC(=O)c1ccc(CSc2ncnc3sc(C)c(C)c23)o1`, the potentiation was 163% (active).
In the case of `O=C(c1cccc(-c2ccccc2F)c1)N1CC[C@@H](N2CCC(O)CC2)[C@H](O)C1`, the outcome is reported as “inactive”.
`CCOc1ccc(S(=O)(=O)N2CCCC(C(=O)NCCN3CCOCC3)C2)cc1Cl` (stereo not given) was tested, and the potentiation was 250% (active).
With `Cc1ccc2nc(NC(=S)NC(=O)c3ccco3)sc2c1` the potentiation was 325% (active).
For `O=C(COc1ccccc1)N1CCN(S(=O)(=O)c2cccs2)CC1`, the outcome was “inactive”.
In the case of `COc1ccccc1-c1nc(C#N)c(N2CC(C)CC(C)C2)o1` (stereo not given), the outcome is reported as “inactive”.
With `O=C(NCc1ccccc1)/C(=C/c1ccccc1)NC(=O)c1ccco1` the outcome was “inactive”.
`CCCCCCCCCCCCN1[C@@H](CC(=O)O)c2cc(F)ccc2S1(=O)=O` was tested, and the potentiation was 190% (active).
`CCC1(c2ccc(Cl)cc2)NC(=S)N(c2ccccc2)N1` (stereo not given) was tested, and the potentiation was 375% (active).
In the case of `CC(=O)NC1=C(NC2CCS(=O)(=O)C2)C(=O)c2ccccc2C1=O` (stereo not given), the outcome is reported as “inactive”.
In the case of `Cc1cccc(S(=O)(=O)Nc2cccc3c2C(=O)c2ccccc2-3)c1`, the potentiation is reported as 152% (active).
In the case of `O=C(CC(=O)c1ccccc1O)c1cccc(F)c1`, the potentiation is reported as 188% (active).
In the case of `Fc1ccc(-n2nnc(-c3ccccc3)n2)cc1`, the outcome is reported as “inactive”.
For `CC(=O)c1c(NC(=O)c2ccccc2)[nH]c(-c2ccccc2)nc1=S`, the potentiation was 236% (active).
With `C/C(=N\NC(=O)c1cccc(Br)c1)c1ccccn1` the outcome was “inactive”.
In the case of `CN(C)c1nc(=Nc2cccc(Cl)c2)ss1`, the potentiation is reported as 273% (active).
For `C/C(=N\NC(=O)c1cc2ccccc2cc1O)c1ccccn1`, the potentiation was 169% (active).
`CCOc1ccccc1C1CC(=O)Nc2cc3c(cc21)OCCO3` (stereo not given) was tested, and the outcome was “inactive”.
`COc1ccc(C)cc1NC(=O)C1C2C=CC(C2)C1C(=O)O` (stereo not given) was tested, and the outcome was “inactive”.
